# ROS inducer: ROS inducers in U2OS cancer cells, primary screen, cell-based, H2DCF-DA fluorescence; U2OS ROS induction; ROS induction (% of piperlongumine), % at 10 µM; hit rate 2% among 46,000; in the data active = ROS induction above about 79%, passing the limit was not always enough
# A number is an active result; – = inactive. This is one part of a sample in which hits are shown more often than they occur.
SMILES,ROS inducer
Cc1ccc(S(=O)(=O)N(C)C[C@@H]2Oc3ccc(NC(=O)Nc4ccc(C(F)(F)F)cc4)cc3CC(=O)N([C@@H](C)CO)C[C@@H]2C)cc1,98
C[C@H](CO)N1C[C@H](C)[C@@H](CN(C)Cc2ccc(C(F)(F)F)cc2)Oc2ccc(NC(=O)Cc3cn(C)c4ccccc34)cc2C1=O,109
C[C@H]1CN([C@@H](C)CO)C(=O)Cc2cc(NC(=O)CCN3CCOCC3)ccc2O[C@@H]1CN(C)Cc1ccc(Cl)c(Cl)c1,90
c1ccc(-c2ccc3c(n2)CCc2ccccc2-3)cc1,107
COCCOC(=O)N1C(=O)[C@@]2(c3cc(C#CC4=CCCCC4)ccc31)[C@H](c1ccc(O)cc1)N1[C@H](c3ccccc3)[C@H](c3ccccc3)OC(=O)[C@H]1[C@@H]2C(N)=O,–
COc1ccc(C#Cc2ccc3c(c2)[C@]2(C(=O)N3)[C@H](c3ccccc3OCCO)N3[C@H](c4ccccc4)[C@H](c4ccccc4)OC(=O)[C@H]3[C@@H]2C(=O)O)cc1,–
Cc1ccccc1Cn1c(Cc2ccccc2)nc2ccccc21,–
Cc1ccc(-c2cc(C(F)F)n3ncc(C(=O)NCc4cn(C)nc4C)c3n2)cc1,135
Cn1c(CNC(=O)c2cccs2)nnc1SCc1ccccc1,–
COC(=O)COc1ccc(NC(=O)c2ccc(OC)c([N+](=O)[O-])c2)cc1,118
Cc1cc(OCC(=O)Nc2ccc(-c3nc4ccccc4s3)c(O)c2)ccc1Cl,–
COc1ccc(S(=O)(=O)Nc2cccc3c2O[C@H](CN(C)Cc2ccc(C(=O)Nc4ccccc4N)cc2)[C@H](C)CN([C@@H](C)CO)C3=O)cc1,–
C[C@@H]1CN([C@H](C)CO)C(=O)c2cc(NS(=O)(=O)c3cccs3)ccc2O[C@@H]1CN(C)C(=O)Nc1cccc2ccccc12,–
COc1ccccc1-n1c(SCC(=O)Nc2ccccc2C)nc2ccc(I)cc2c1=O,–
C=C(C(=O)O)C1CC=C(CCC(C)=O)[C@@H](C)CC1 (stereo partly specified),–
C[C@H]1CN([C@@H](C)CO)C(=O)c2cccc(NC(=O)c3nc4ccccc4s3)c2O[C@@H]1CN(C)C(=O)Nc1ccc2c(c1)OCO2,–
COc1cc(C2C(C#N)=C(C)Nc3oc(C)nc32)ccc1OCCN1CCOCC1 (stereo unspecified),115.7
C[C@H](CO)N1C[C@H](C)[C@@H](CN(C)Cc2ccc(Oc3ccccc3)cc2)Oc2c(NC(=O)NC3CCCCC3)cccc2C1=O,–
CCCC(=O)Nc1ccc(-c2nc3cc4ccccc4cc3[nH]2)cc1,–
O=C(O)CCCCCC(=O)N/N=C/c1nccs1,–
O=C(CCCCC(=O)N/N=C/c1c(F)c(F)c(F)c(F)c1F)NO,145.0
CC(NC(=O)c1ccccc1N)C(N)=O (stereo unspecified),–
COc1ccc(OC)c(S(=O)(=O)N(C)CC(=O)Nc2ccccc2F)c1,–
CN(C)NC(=S)NCc1ccc(F)cc1,–
C[C@@H]1CN([C@H](C)CO)C(=O)c2cc(NS(=O)(=O)c3ccc(Cl)cc3)ccc2O[C@H]1CN(C)Cc1ccc(C(F)(F)F)cc1,–
SMILES,ROS inducer
COCCOC(=O)N1C(=O)[C@@]2(c3cc(C#CC4=CCCCC4)ccc31)[C@H](c1ccc(OCCO)cc1)N1[C@H](c3ccccc3)[C@H](c3ccccc3)OC(=O)[C@H]1[C@@H]2C(=O)N1CCc2cc(OC)c(OC)cc2C1,–
CCN1/C(=C/C2=CC(=O)CC(C)(C)C2)Sc2ccccc21,164
C[C@@H]1CN([C@@H](C)CO)C(=O)c2cccc(NC(=O)c3cnccn3)c2O[C@@H]1CN(C)S(C)(=O)=O,–
COc1ccc(CN(C)C[C@@H]2Oc3c(NC(=O)Nc4ccccc4)cccc3C(=O)N([C@H](C)CO)C[C@H]2C)cc1,–
C[C@H]1CN([C@@H](C)CO)C(=O)c2cc(NS(=O)(=O)c3cn(C)cn3)ccc2O[C@H]1CN(C)C,–
O=C(Nc1nc2ccccc2s1)C1CC1,–
CCOC(=O)c1ccc(NC(=O)CSc2nc(N)c3c4c(sc3n2)CCC4)cc1,–
COc1cccc(-c2cnc3c(c2)C(=O)N([C@H](C)CO)C[C@H](C)[C@H](CN(C)C(=O)Nc2ccc4c(c2)OCO4)O3)c1,94
COc1ccc(NC(=O)N(C)C[C@@H]2Oc3ccc(NC(=O)c4ccncc4)cc3CC(=O)N([C@H](C)CO)C[C@H]2C)cc1,94
CC(C)NC(=O)Nc1ccc2c(c1)CC(=O)N([C@@H](C)CO)C[C@H](C)[C@H](CN(C)C(=O)Nc1ccccc1)O2,79
CC(C)NC(=O)N(C)C[C@@H]1Oc2ccc(NC(=O)CCCCCC(=O)Nc3ccccc3N)cc2C(=O)N([C@H](C)CO)C[C@H]1C,–
COc1ccc(C(=O)COc2ccc(NC(=O)c3cccc([N+](=O)[O-])c3)cc2)cc1,–
CCOC(=O)c1cnc2cc(C(F)(F)F)ccc2c1N1CC(C)CC(C)C1 (stereo unspecified),–
C[C@@H]1CCCCO[C@@H](CN(C)C(=O)C2CCCCC2)[C@@H](C)CN([C@H](C)CO)C(=O)c2cc(NC(=O)Nc3cccc4ccccc34)ccc2O1,102
Cc1noc(C)c1S(=O)(=O)N(C)C[C@H]1Oc2c(NS(=O)(=O)c3cn(C)cn3)cccc2C(=O)N([C@H](C)CO)C[C@H]1C,–
O=C1CC(C(=O)Nc2ccccc2)N=C(Nc2nc3ccccc3s2)N1 (stereo unspecified),–
CC1=NOC(=O)/C1=C/c1ccc(N(C)C)cc1,–
C[C@@H]1CN([C@H](C)CO)C(=O)Cc2cc(NC(=O)Nc3ccc4c(c3)OCO4)ccc2O[C@@H]1CN(C)C(=O)Nc1ccc(F)cc1,–
C[C@H]1CN([C@@H](C)CO)C(=O)Cc2cc(NC(=O)CCN3CCOCC3)ccc2O[C@H]1CN(C)Cc1ccc(Cl)c(Cl)c1,–
O=C1N(CCS(=O)(=O)c2ccccc2)Cc2ccccc2[C@H]2OC(c3ccc(OCCCO)cc3)=N[C@@]12Cc1ccccc1,117
C[C@H](CO)N1C[C@H](C)[C@H](CN(C)C(=O)Nc2cccc3ccccc23)Oc2ncc(-c3ccccc3)cc2C1=O,–
CC(C)NS(=O)(=O)c1ccc(OCC(=O)N2CCOCC2)cc1,–
C[C@@H]1CN([C@H](C)CO)C(=O)Cc2cc(NS(=O)(=O)c3ccc(Cl)cc3)ccc2O[C@H]1CN(C)Cc1ccccc1,–
Cc1ccc(O)c(/C=N/NC(=O)c2cccc(C(=O)NO)c2)c1,–
Cc1ccc(N(CC(=O)NC(c2ccccc2)c2ccccc2)S(=O)(=O)N2CCCC2)cc1,–
SMILES,ROS inducer
CCOc1cc2sc(N3CCC(C(=O)N(C)Cc4ccccc4)CC3)nc2cc1Br,–
C[C@@H]1CN([C@H](C)CO)C(=O)c2cccc(NC(=O)c3ccncc3)c2O[C@@H]1CN(C)Cc1ccc(C(=O)Nc2ccccc2N)cc1,–
C[C@H]1CN([C@@H](C)CO)C(=O)c2cc(NC(=O)Cc3ccccc3)ccc2O[C@H]1CN(C)C(=O)Nc1ccc(F)cc1,–
CCn1c(SCC(=O)Nc2ccccc2)nc2ccc(I)cc2c1=O,108.7
C[C@@H]1CN([C@@H](C)CO)C(=O)Cc2cc(NS(=O)(=O)c3cn(C)cn3)ccc2O[C@@H]1CN(C)Cc1ccncc1,–
NC(=O)CSc1cn(CC(=O)N2CCOCC2)c2ccccc12,–
COc1ccc([Si](C)(C)[C@H]2[C@H](CCO)O[C@@]3(C(=O)N(Cc4ccc(NC(=O)[C@H](C)O)cc4)c4ccccc43)[C@@H]2C)cc1,–
CN(C)c1ccc(/C=C2/C(=O)Nc3ccccc32)cc1,–
COc1ccc(N(CC(=O)Nc2ccc(Cl)c(Cl)c2)S(C)(=O)=O)cc1OC,–
C=CC[C@@]12N=C(c3ccc(OCCCO)cc3)O[C@@H]1c1ccccc1CN(CCS(=O)(=O)c1ccccc1)C2=O,–
C[C@H]1CN([C@@H](C)CO)C(=O)Cc2cc(NS(=O)(=O)c3ccc(Cl)cc3)ccc2O[C@H]1CN(C)Cc1ccc(Cl)c(Cl)c1,–

# Screening data as filed in PubChem BioAssay.
